This is an account of results in PubChem BioAssay (EPA / NIEHS).

Test [1] concerns the target human RAR-related Orphan Receptor gamma (RORg), RORC (gene 6097) (UniProt P51449). In words: ATG_RORg_TRANS: Attagene TRANS-FACTORIAL HepG2 Assay for human RAR-related Orphan Receptor gamma (RORg) (AID 2283011; active = hit-call score of the fitted dose curve at least 0.9, where 1 is the maximum). A digest of the protocol:
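Reporter transcripts from a transfected RORg-GAL4 chimera in HepG2 cells were quantified 24 h after dosing by RT-PCR, 6-FAM labelling, HpaI digestion and capillary electrophoresis; increases over DMSO baseline were fitted.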

For test [2], the target named is Retinoic acid receptor RXR-alpha (Homo sapiens) (UniProt P19793). The experiment in a line: ATG_RXRa_TRANS: Attagene TRANS-FACTORIAL HepG2 Assay for human Retinoid X Receptor alpha (RXRa) (AID 2283012; active = hit-call score of the fitted dose curve at least 0.9, where 1 is the maximum). A digest of the protocol: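 Cells (HepG2) carried transiently transfected GAL4-responsive reporter units. Following a 24 h chemical incubation, reporter mRNA induction was read via RT-PCR fragment analysis; DMSO served as negative control and baseline.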
Chain of Retinoic acid receptor RXR-alpha (Homo sapiens) (P19793 whole entry, looked up, the tested form may be a part): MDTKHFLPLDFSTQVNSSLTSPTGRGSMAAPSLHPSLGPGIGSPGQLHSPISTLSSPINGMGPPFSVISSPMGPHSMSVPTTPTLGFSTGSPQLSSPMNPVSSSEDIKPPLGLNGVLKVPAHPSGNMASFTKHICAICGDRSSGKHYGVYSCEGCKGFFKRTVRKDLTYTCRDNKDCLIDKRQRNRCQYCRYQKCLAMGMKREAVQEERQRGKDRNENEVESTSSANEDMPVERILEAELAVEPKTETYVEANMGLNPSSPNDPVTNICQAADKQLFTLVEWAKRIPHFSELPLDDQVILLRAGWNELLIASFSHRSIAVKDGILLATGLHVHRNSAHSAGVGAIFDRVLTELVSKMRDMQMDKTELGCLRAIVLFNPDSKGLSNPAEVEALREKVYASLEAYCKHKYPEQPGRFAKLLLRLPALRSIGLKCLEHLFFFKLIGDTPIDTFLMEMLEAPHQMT

The target in test [3] is human Retinoid X Receptor beta (RXRb), RXRB (gene 6257) (UniProt P28702). The experiment in a line: ATG_RXRb_TRANS: Attagene TRANS-FACTORIAL HepG2 Assay for human Retinoid X Receptor beta (RXRb) (AID 2283013; active = hit-call score of the fitted dose curve at least 0.9, where 1 is the maximum). A digest of the protocol:
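Multiplexed TRANS reporter assay in HepG2; 24 h dosing; reporter mRNA by RT-PCR/CE fluorescence; gain-of-signal relative to DMSO.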

For test [4], the target named is human Thyroid Receptor alpha (THRa1), THRA (gene 7067) (UniProt P10827). In words: ATG_THRa1_TRANS: Attagene TRANS-FACTORIAL HepG2 Assay for human Thyroid Receptor alpha (THRa1) (AID 2283014; active = hit-call score of the fitted dose curve at least 0.9, where 1 is the maximum). The essentials:
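Transcripts from GAL4-UAS-driven reporters, measured after 24 h compound exposure by RT-PCR plus capillary electrophoresis of 6-FAM-labeled fragments, were fitted for gain of signal relative to DMSO. Cells: transiently transfected HepG2 expressing NR-Gal4 chimeras.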

Read-out in test [5]: E-selectin (Homo sapiens) (UniProt P16581)
The experiment in a line: BSK_3C_Eselectin: BioMAP Diversity Plus: 3C Assay for Eselectin Biomarker Activity (AID 2283015).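 For outcome: cell surface E-selectin protein quantified by ELISA 24 h after dosing.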 The settings on record: primary human endothelial cells (HUVEC); actives raise or lower the signal. The essentials:
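E-selectin ELISA readout, fitted bidirectionally relative to DMSO, taken 24 h post-dosing in HUVEC cultures of the 3C system. Overt cytotoxicity tracked with sulforhodamine B staining of parallel wells.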

Read-out in test [6]: Interleukin-1 alpha (IL1a), IL1A (gene 3552)
In words: BSK_BE3C_IL1a: BioMAP Diversity Plus: BE3C Assay for Interleukin-1 alpha (IL1a) Biomarker Activity (AID 2283016). The following applies: primary human bronchial epithelial cells; actives raise or lower the signal. A digest of the protocol: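 Cultures of primary human bronchial epithelial cells receive test chemical. After 24 h, IL-1a is quantified by ELISA, while parallel wells are fixed in TCA and SRB-stained for total protein. Changes in either direction are fitted relative to DMSO.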

Read-out in test [7]: Monocyte Chemoattractant Protein-1 (MCP1), CCL2 (gene 6347)
In words: BSK_3C_MCP1: BioMAP Diversity Plus: 3C Assay for Monocyte Chemoattractant Protein-1 (MCP1) Biomarker Activity (AID 2283017). The following applies: primary human endothelial cells (HUVEC); actives raise or lower the signal. The essentials: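 MCP-1 was measured by ELISA 24 h after dosing in primary HUVEC 3C cultures and fitted in both directions relative to DMSO; cytotoxicity was checked by SRB total-protein staining in parallel wells.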

Read-out in test [8]: Monocyte Chemoattractant Protein-1 (MCP1), CCL2 (gene 6347)
In words: BSK_4H_MCP1: BioMAP Diversity Plus: 4H Assay for Monocyte Chemoattractant Protein-1 (MCP1) Biomarker Activity (AID 2283018). The settings on record: primary human endothelial cells (HUVEC); actives raise or lower the signal. The essentials:
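Readout: MCP-1 ELISA on compound-treated HUVEC, sampled 24 h post-dosing. Baseline and negative control DMSO; bidirectional fit. Overt toxicity checked alongside by sulforhodamine B protein staining at time of biomarker measurement.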

Read-out in test [9]: Human Leukocyte Antigen - DR isotype (HLADR), HLA-DRA (gene 3122)
The experiment in a line: BSK_3C_HLADR: BioMAP Diversity Plus: 3C Assay for Human Leukocyte Antigen - DR isotype (HLADR) Biomarker Activity (AID 2283019).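 For outcome: ELISA of cell-surface HLA-DR on HUVEC 24 h after dosing.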 The settings on record: primary human endothelial cells (HUVEC); actives raise or lower the signal. The essentials: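 Bidirectional fitting against DMSO was applied to the HLA-DR ELISA signal from human umbilical vein endothelial cells, 24 h post-dose. Cytotoxicity came from parallel SRB total-protein staining; 3C proliferation was counted by SRB at 48 h.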

Read-out in test [10]: Interleukin-8 (IL8), CXCL8 (gene 3576)
In words: BSK_3C_IL8: BioMAP Diversity Plus: 3C Assay for Interleukin-8 (IL8) Biomarker Activity (AID 2283020). The following applies: primary human endothelial cells (HUVEC); actives raise or lower the signal. The essentials:
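Human vascular endothelial cells (umbilical vein) in the 3C system; IL-8 level detected by ELISA at 24 h post-dose, with DMSO as baseline.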

Read-out in test [11]: Monokine induced gamma interferon (MIG), CXCL9 (gene 4283)
In words: BSK_3C_MIG: BioMAP Diversity Plus: 3C Assay for Monokine induced gamma interferon (MIG) Biomarker Activity (AID 2283021).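 For AC50: MIG protein level measured by immunoassay in the treated endothelial cultures.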 The settings on record: primary human endothelial cells (HUVEC); actives raise or lower the signal. A digest of the protocol:
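After 24 h of treatment, human umbilical vein endothelial cultures (3C system) had their MIG biomarker level determined by ELISA, with DMSO serving as negative control.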

For test [12], the target named is human Vitamin D Receptor (VDR), VDR (gene 7421) (UniProt P11473). In words: ATG_VDR_TRANS: Attagene TRANS-FACTORIAL HepG2 Assay for human Vitamin D Receptor (VDR) (AID 2283022; active = hit-call score of the fitted dose curve at least 0.9, where 1 is the maximum). A digest of the protocol:
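Transactivation by an exogenous VDR-Gal4 chimera in transiently transfected HepG2 cells was measured as reporter transcript level 24 hours after chemical treatment. RT-PCR products were analysed by capillary electrophoresis and fitted in the positive direction relative to DMSO.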

Test [13] in a line: BSK_3C_SRB: Viability Assessment in the BioMAP Diversity Plus: 3C Assay (AID 2283023).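 Note: fitted both ways against DMSO so a hit may be signal rise or drop.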 The following applies: primary human endothelial cells (HUVEC). The essentials:
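Cytotoxicity readout in parallel HUVEC 3C cultures: after 24 h compound exposure, cells fixed with 10% TCA, stained with 0.1% SRB and read at 560 nm. Gain or loss relative to DMSO fitted.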

Read-out in test [14]: Matrix Metallopeptidase 1 (MMP1), MMP1 (gene 4312)
In words: BSK_BE3C_MMP1: BioMAP Diversity Plus: BE3C Assay for Matrix Metallopeptidase 1 (MMP1) Biomarker Activity (AID 2283024). The settings on record: primary human bronchial epithelial cells; actives raise or lower the signal. The essentials: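 Dose cells, wait 24 h, run MMP1 ELISA; cells are human bronchial epithelial primaries. Both increases and decreases relative to DMSO counted.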

The nature of test [15]: BSK_3C_Vis: BioMAP Diversity Plus: 3C Assay for Morphology Visualization (AID 2283025).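 For AC50: light microscopy image of cell morphology used as background control.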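 Note: fitted both ways so gain or loss versus DMSO counts.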 The settings on record: primary human endothelial cells (HUVEC). The essentials: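 Endothelial cells from human umbilical vein were treated with test chemicals for 24 h and inspected by light microscopy for changes in cell conformation.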
A short description of test [16]: BSK_4H_SRB: Viability Assessment in the BioMAP Diversity Plus: 4H Assay (AID 2283027).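 For AC50: curves fitted both ways versus DMSO so AC50 may be loss or gain.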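 Note: cells exposed to compound for 24 h before staining.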 The settings on record: primary human endothelial cells (HUVEC). The essentials:
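Human umbilical vein endothelial cells, 24 h after chemical dosing; total protein measured by 0.1% sulforhodamine B staining after 10% TCA fixation, read at 560 nm. Bidirectional fitting against DMSO.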

Read-out in test [17]: Thrombomodulin, THBD (gene 7056)
The experiment in a line: BSK_3C_Thrombomodulin: BioMAP Diversity Plus: 3C Assay for Thrombomodulin Biomarker Activity (AID 2283029). The following applies: primary human endothelial cells (HUVEC); actives raise or lower the signal. A digest of the protocol:
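Thrombomodulin ELISA, human primary HUVEC, 24 h post-dose; data fitted in both directions relative to DMSO.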

Read-out in test [18]: Urokinase-type plasminogen activator receptor (uPAR), PLAUR (gene 5329)
The experiment in a line: BSK_4H_uPAR: BioMAP Diversity Plus: 4H Assay for Urokinase-type plasminogen activator receptor (uPAR) Biomarker Activity (AID 2283030). The settings on record: primary human endothelial cells (HUVEC); actives raise or lower the signal. The essentials:
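uPAR level read by ELISA on HUVEC cultures (BioMAP 4H) 24 h post-dosing, analyzed for gain or loss relative to DMSO. Parallel SRB staining assessed overt cytotoxicity.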

Test [19] is described as follows: BSK_BE3C_SRB: Viability Assessment in the BioMAP Diversity Plus: BE3C Assay (AID 2283028).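 For AC50: fitted both ways so AC50 may mark signal gain or loss versus DMSO.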 The following applies: primary human bronchial epithelial cells. A digest of the protocol: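 Cytotoxicity read-out: SRB (0.1%) staining of TCA-fixed (10%) human lung bronchial epithelial cells, absorbance 560 nm, 24 h post-dosing. Curves fitted both directions relative to DMSO.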

Read-out in test [20]: Pselectin, SELP (gene 6403)
The experiment in a line: BSK_4H_Pselectin: BioMAP Diversity Plus: 4H Assay for Pselectin Biomarker Activity (AID 2283026). The following applies: primary human endothelial cells (HUVEC); actives raise or lower the signal. The essentials: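 Human vascular endothelium from umbilical vein; P-selectin measured by ELISA at 24 h post-dose, with cytotoxicity checked by sulforhodamine B total-protein staining in parallel cultures (0.1% SRB after 10% TCA fixation, read at 560 nm).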

SMILES strings stand for the structures. Several values for one entry are separate records, joined by “and”; a condition that tells them apart may be missing. Equal entries are not always repeated. Records with an inconclusive call do not appear. A structure can be active in one record and inactive in another. Activity calls are given as the source filed them. Rule for the calls, unless noted: active = hit-call score of the fitted dose curve at least 0.9, where 1 is the maximum; inactive = score below 0.9.

Chain of human Vitamin D Receptor (VDR), VDR (gene 7421) (P11473 whole entry, looked up, the tested form may be a part): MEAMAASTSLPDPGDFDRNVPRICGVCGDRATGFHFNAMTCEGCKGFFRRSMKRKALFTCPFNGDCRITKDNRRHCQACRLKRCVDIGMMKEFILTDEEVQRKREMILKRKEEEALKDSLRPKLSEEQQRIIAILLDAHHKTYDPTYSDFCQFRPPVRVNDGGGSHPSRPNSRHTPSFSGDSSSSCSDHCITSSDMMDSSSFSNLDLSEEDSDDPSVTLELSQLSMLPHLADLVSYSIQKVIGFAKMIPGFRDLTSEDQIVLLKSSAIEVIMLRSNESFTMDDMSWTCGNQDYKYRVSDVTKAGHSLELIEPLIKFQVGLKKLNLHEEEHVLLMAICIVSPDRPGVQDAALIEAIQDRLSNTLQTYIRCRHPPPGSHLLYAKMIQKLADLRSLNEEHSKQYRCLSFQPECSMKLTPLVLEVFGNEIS
Chain of E-selectin (Homo sapiens) (P16581 whole entry, looked up): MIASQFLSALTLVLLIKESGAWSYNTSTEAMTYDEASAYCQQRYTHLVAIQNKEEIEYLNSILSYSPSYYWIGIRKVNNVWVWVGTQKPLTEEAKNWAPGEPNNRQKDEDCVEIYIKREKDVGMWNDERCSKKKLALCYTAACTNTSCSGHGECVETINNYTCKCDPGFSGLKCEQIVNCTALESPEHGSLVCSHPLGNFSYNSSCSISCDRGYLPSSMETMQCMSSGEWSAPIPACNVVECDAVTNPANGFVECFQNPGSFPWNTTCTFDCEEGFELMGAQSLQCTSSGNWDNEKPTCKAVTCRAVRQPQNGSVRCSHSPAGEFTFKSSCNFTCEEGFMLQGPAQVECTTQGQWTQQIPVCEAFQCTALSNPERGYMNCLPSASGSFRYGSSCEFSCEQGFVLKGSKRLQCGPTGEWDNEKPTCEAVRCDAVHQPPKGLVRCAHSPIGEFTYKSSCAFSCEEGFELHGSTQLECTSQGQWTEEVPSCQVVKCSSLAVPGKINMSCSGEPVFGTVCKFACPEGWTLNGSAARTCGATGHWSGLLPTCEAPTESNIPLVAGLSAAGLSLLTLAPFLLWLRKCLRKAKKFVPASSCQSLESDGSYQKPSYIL
Chain of human RAR-related Orphan Receptor gamma (RORg), RORC (gene 6097) (P51449 whole entry, looked up, the tested form may be a part): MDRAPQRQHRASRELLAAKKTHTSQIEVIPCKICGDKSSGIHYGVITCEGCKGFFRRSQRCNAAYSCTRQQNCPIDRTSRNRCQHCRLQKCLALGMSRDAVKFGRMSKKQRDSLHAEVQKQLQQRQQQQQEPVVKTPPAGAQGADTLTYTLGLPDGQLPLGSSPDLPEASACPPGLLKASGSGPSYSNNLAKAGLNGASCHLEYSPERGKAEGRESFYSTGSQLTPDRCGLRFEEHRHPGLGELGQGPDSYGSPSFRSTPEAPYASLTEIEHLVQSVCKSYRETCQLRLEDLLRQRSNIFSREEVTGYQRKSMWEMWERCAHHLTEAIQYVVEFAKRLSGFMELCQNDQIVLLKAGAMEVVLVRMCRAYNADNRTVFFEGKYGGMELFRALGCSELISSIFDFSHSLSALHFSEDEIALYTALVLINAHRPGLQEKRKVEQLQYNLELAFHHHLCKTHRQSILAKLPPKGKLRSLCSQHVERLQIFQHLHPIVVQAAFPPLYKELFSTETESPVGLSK
Chain of human Thyroid Receptor alpha (THRa1), THRA (gene 7067) (P10827 whole entry, looked up, the tested form may be a part): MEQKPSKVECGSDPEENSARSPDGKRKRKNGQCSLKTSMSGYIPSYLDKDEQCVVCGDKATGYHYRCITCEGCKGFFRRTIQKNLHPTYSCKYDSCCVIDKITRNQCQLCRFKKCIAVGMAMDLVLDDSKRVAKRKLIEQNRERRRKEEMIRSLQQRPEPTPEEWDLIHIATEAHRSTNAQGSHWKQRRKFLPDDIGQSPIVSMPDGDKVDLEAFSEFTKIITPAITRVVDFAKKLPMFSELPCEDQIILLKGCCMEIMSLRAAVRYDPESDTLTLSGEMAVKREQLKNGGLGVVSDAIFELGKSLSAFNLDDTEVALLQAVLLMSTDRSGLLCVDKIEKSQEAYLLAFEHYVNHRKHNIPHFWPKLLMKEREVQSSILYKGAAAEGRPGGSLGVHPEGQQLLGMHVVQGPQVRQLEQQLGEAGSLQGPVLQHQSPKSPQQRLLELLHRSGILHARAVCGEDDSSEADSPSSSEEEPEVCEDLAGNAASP
Chain of human Retinoid X Receptor beta (RXRb), RXRB (gene 6257) (P28702 whole entry, looked up): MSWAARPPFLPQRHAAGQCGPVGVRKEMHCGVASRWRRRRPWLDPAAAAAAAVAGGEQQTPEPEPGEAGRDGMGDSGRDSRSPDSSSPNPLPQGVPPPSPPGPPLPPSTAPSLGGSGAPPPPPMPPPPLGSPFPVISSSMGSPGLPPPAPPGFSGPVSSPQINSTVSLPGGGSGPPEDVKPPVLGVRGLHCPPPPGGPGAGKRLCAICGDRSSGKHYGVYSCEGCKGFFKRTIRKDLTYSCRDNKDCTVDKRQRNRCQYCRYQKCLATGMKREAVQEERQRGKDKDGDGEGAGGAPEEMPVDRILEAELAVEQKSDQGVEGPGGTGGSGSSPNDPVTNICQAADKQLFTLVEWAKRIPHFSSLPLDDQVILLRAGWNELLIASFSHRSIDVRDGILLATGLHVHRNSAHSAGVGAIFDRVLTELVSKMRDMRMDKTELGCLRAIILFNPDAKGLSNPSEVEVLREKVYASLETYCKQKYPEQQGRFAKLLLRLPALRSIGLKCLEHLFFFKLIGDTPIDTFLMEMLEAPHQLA

Broadly, the AC50 is the concentration at which the activity in the assay is half-maximal. Regarding `CCC(=O)O[C@H]1CC[C@H]2[C@@H]3CCC4=CC(=O)CC[C@]4(C)[C@H]3CC[C@]12C`, the molecule was classed as inactive in test [1], in test [2], in test [3], in test [4], in [6] and in test [12]. For the same molecule, the outcome in test [14] and in test [17] was inactive. Further, the AC50 in test [5] was 32.6 µM (active); in test [7], 29 µM (active); in test [8], 31.8 µM (active); in test [9] it was 33.9 µM (active); in test [10], 27.3 µM (active); in [11], 38.8 µM (active). Besides, the AC50 in test [13] is 28.4 µM (active); in [15] it was 20.7 µM (active); in [16], 33.5 µM (active); in [18], 30.3 µM (active).

On to `CN(C)CCO`, for which the molecule was classed as inactive in [1], in test [2], in test [3], in test [4], in [5] and in [6]. Besides, the result in [7], in test [8], in test [9], in test [11], in [12] and in test [13] was inactive. For the same molecule, the outcome in [14], in test [15], in test [16], in test [19], in test [17] and in test [18] was inactive.

`COS(=O)(=O)OC`: the molecule was classed as inactive in [2], in test [3], in test [4], in test [5], in test [6] and in test [7]. Besides, the result in test [8], in test [9], in test [11], in test [12], in test [13] and in test [14] was inactive. Also, the outcome in [15], in test [16], in [19], in test [17] and in [18] was inactive.

For `O=C(O)C(F)(F)C(F)(F)C(F)(F)C(F)(F)C(F)(F)C(F)(F)C(F)(F)C(F)(F)F`, the result in test [1], in [2], in [4], in [5], in test [7] and in test [8] was inactive. For the same molecule, the result in [9], in test [10], in test [11], in [12], in test [13] and in test [14] was inactive. The result in [15], in test [20], in test [16], in test [17] and in test [18] was inactive. In addition, the AC50 in test [3] was 13.3 µM (active) and 41.1 µM (active) and 26.3 µM (active); in [6], 35 µM (active) and 49.9 µM (active) and 46.6 µM (active); in test [7] it was 54.7 µM (active); in [9] it was 57.3 µM (active) and 55 µM (active); in test [13], 54.3 µM (active) and 51.6 µM (active); in test [14], 52.4 µM (active) and 50.9 µM (active). Besides, the half-maximal activity concentration (AC50) in [16] is 44 µM (active) and 46.1 µM (active); in [19] it was 34.8 µM (active) and 49.8 µM (active).

With `O=S(=O)(O)C(F)(F)C(F)(F)C(F)(F)C(F)(F)F`, the call in [1], in test [2], in test [4], in test [5], in test [6] and in test [7] was inactive. The result in [8], in [9], in [10], in test [11], in test [12] and in test [13] was inactive. The outcome in [14], in test [15], in [16], in test [17] and in [18] was inactive.

Turning to `OCC(O)CO`, the molecule was classed as inactive in [1], in test [2] and in test [3].

On to `Clc1ccc(Cl)cc1`, for which the call in [1], in test [2], in test [3], in [5], in test [6] and in test [7] was inactive. For the same molecule, the result in test [8], in [9], in test [11], in test [12], in test [13] and in [14] was inactive. Also, the result in test [15], in test [16], in test [17] and in test [18] was inactive.
